The record followed here is ChEMBL document CHEMBL2218924, “A broad activity screen in support of a chemogenomic map for kinase signalling research and drug discovery” (Biochem J, 2013).

The target of assay [1] is T1, Ephrin type-A receptor 3 (Homo sapiens) (UniProt P29320).
T1 sequence (whole entry): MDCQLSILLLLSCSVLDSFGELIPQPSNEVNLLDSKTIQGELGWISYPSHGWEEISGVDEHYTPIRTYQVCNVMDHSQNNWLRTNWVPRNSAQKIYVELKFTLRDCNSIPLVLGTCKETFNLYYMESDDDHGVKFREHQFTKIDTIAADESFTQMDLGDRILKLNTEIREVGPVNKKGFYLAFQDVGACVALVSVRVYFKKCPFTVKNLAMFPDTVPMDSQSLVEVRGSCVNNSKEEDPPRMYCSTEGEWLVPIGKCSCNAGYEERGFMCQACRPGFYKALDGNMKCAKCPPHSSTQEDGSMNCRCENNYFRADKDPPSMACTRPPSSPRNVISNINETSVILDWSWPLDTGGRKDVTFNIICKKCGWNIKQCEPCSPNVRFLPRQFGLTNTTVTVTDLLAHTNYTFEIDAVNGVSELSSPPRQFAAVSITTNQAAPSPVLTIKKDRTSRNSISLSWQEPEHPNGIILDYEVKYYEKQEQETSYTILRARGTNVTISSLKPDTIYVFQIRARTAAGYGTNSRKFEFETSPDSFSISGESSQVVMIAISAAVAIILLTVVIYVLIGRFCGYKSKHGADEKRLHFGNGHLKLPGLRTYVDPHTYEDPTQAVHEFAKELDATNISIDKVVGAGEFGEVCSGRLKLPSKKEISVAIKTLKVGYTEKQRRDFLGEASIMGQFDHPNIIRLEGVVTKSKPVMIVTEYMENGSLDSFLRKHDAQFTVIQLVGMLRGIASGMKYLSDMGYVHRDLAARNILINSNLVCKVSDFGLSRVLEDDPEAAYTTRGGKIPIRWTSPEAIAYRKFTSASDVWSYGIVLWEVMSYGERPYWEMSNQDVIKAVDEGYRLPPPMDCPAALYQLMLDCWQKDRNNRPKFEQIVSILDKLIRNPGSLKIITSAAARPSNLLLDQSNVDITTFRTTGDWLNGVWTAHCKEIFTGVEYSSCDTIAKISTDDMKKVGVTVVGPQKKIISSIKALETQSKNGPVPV
The settings on record: at 10 µM.

Assay [2] has as its target Ephrin type-A receptor 4 (Homo sapiens) (UniProt P54764). The settings on record: at 1 µM.
Assay [3] shares this target. The settings on record: at 10 µM.
In assay [4] the target is Ephrin type-A receptor 5 (Homo sapiens) (UniProt P54756). The settings on record: at 1 µM.
Assay [5] shares this target. The settings on record: at 10 µM.
In assay [6] the target is Ephrin type-A receptor 7 (Homo sapiens) (UniProt Q15375). The settings on record: at 1 µM.
Assay [7] has the same target. The settings on record: at 10 µM.
Assay [8] deals with T2, Ephrin type-A receptor 8 (Homo sapiens) (UniProt P29322).
T2 sequence (whole entry): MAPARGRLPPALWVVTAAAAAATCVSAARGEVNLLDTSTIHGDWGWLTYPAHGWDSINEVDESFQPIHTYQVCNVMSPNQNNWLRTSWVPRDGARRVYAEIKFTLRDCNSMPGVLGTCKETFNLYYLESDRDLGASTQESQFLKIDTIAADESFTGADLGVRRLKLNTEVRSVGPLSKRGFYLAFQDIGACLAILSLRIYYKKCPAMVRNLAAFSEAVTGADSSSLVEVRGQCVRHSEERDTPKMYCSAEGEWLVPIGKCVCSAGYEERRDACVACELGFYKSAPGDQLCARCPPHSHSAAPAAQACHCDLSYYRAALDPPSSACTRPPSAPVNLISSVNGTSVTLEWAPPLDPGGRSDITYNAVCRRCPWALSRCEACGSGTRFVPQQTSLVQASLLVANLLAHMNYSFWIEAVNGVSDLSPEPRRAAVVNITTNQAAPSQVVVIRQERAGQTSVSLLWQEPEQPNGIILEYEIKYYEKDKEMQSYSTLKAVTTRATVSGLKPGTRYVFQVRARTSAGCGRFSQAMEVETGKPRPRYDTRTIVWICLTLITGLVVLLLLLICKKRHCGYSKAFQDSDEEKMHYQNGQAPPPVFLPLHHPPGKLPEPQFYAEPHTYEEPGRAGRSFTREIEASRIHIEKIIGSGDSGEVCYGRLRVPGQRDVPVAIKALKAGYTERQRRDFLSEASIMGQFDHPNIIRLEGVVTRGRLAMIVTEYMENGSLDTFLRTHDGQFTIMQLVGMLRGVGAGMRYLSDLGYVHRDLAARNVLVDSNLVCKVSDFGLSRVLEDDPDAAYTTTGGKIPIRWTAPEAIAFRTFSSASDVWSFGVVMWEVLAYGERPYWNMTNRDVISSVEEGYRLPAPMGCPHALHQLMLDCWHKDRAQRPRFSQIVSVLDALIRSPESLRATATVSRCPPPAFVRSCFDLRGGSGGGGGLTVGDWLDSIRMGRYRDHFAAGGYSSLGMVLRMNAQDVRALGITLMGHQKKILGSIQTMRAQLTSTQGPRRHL
The settings on record: at 1 µM.

In assay [9] the target is T2, Ephrin type-A receptor 8 (Homo sapiens). The settings on record: at 10 µM.
The target of assay [10] is T3, Ephrin type-B receptor 1 (Homo sapiens) (UniProt P54762).
T3 sequence (whole entry): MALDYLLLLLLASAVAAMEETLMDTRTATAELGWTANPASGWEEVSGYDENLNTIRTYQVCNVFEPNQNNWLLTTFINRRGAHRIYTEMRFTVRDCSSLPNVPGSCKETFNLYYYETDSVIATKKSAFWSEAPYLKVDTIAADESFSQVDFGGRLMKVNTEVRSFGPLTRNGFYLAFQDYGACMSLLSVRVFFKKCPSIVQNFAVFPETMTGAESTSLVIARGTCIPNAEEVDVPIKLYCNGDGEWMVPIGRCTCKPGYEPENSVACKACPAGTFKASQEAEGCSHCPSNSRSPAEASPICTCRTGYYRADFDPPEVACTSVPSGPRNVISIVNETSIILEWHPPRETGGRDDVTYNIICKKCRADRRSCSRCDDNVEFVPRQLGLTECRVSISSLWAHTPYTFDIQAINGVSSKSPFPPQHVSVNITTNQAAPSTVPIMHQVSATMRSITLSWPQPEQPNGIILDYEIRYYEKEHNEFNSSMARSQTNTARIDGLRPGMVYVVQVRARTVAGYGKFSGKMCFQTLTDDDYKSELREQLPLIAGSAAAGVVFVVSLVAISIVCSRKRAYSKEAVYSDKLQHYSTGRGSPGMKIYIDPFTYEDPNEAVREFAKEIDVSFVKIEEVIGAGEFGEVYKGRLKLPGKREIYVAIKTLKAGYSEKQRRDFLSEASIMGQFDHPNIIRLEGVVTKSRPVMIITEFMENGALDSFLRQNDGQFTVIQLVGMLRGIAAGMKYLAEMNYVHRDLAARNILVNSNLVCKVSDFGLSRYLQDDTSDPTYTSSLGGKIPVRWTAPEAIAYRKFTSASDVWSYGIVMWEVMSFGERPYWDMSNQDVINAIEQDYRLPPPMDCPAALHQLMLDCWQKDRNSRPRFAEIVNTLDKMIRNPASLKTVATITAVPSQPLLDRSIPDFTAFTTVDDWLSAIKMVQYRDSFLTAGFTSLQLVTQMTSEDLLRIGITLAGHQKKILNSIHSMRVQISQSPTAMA
The settings on record: at 1 µM.

Chain of Ephrin type-A receptor 7 (Homo sapiens) (Q15375 28-998 limits assumed): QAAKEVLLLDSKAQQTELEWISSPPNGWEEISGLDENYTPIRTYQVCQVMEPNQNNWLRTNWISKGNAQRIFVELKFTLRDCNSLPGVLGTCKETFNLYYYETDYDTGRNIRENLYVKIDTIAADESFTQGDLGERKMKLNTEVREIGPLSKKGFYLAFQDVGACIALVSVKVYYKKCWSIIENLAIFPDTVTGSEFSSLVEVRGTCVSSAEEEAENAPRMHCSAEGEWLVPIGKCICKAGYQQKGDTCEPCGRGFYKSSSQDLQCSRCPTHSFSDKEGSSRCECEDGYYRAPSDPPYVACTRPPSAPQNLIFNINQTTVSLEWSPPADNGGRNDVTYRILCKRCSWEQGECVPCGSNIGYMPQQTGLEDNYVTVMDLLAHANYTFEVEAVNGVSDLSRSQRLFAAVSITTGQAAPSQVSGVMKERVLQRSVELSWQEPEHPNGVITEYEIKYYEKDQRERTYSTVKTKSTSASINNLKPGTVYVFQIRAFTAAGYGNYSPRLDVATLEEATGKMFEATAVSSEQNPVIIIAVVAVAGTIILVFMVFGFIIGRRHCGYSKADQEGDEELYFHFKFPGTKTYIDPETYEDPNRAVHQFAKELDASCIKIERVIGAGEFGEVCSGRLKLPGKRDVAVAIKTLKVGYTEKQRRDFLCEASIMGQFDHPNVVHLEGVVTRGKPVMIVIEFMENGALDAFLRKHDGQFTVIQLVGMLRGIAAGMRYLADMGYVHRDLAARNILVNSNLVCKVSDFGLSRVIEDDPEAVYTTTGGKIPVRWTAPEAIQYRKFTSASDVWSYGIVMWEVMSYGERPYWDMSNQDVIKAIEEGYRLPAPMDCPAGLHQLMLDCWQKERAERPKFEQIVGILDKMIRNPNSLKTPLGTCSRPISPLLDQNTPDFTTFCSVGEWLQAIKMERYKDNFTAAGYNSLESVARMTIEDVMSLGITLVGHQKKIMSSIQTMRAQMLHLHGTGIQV
Chain of Ephrin type-A receptor 5 (Homo sapiens) (P54756 whole entry): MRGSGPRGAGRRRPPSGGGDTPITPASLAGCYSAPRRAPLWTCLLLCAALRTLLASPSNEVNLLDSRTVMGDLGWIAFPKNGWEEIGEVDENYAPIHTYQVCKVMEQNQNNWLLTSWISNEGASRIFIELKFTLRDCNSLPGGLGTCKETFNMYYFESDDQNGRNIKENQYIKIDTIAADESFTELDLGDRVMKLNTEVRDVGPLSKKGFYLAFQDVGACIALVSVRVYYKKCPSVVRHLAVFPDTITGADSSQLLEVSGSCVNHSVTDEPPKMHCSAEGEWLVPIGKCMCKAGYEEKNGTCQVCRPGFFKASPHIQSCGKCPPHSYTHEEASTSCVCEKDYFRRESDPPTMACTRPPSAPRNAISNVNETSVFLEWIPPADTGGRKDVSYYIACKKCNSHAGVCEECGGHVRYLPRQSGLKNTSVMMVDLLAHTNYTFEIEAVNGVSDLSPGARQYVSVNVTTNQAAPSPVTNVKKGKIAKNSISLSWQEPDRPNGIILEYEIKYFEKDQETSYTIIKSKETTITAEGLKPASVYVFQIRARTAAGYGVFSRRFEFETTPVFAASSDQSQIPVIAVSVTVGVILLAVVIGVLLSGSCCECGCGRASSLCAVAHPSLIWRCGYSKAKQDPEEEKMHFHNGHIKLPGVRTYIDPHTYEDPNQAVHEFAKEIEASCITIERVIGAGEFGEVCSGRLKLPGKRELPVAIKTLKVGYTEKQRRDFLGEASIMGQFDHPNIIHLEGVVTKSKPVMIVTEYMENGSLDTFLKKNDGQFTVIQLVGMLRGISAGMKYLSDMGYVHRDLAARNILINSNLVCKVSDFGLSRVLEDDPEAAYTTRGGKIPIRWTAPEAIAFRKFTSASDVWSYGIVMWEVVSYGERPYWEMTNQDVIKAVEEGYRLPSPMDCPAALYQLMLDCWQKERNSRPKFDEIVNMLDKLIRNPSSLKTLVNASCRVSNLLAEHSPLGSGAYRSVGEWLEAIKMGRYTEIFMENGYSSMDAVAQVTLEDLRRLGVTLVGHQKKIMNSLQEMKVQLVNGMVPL
Chain of Ephrin type-A receptor 4 (Homo sapiens) (P54764 whole entry): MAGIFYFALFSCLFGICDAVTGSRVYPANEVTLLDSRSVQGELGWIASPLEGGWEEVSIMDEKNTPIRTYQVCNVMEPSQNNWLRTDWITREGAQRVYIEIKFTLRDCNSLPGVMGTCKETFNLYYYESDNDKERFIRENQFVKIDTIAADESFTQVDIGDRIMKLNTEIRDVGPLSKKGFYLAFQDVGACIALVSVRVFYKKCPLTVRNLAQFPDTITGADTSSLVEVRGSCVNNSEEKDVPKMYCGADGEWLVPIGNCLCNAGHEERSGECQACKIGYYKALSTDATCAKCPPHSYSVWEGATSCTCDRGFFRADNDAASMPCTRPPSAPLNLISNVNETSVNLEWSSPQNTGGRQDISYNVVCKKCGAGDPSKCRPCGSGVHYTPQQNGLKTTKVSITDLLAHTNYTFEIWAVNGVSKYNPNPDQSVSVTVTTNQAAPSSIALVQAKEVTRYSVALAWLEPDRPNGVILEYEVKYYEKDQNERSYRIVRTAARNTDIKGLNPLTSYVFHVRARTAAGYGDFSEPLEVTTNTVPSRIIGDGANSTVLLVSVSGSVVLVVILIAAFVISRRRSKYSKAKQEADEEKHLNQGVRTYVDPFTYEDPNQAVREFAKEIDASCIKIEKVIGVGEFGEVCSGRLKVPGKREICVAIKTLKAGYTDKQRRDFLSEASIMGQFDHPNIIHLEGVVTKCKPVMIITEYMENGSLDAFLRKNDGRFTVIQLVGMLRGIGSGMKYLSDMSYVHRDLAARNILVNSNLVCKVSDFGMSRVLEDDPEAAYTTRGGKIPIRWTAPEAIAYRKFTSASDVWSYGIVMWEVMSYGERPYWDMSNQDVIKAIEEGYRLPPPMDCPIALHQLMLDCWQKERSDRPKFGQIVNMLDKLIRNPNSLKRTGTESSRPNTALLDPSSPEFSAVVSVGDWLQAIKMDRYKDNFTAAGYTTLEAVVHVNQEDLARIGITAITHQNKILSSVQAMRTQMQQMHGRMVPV

The term residual activity denotes the signal under treatment as a percentage of the control signal. As to `COc1ccc(OC)c2c(=S)c3ccccc3[nH]c12`, the residual activity in [1] came to 97%; in assay [2] it was 100%; in [3] it was 105%; in [4], 101%; in assay [5] it was 96%; in assay [6], 92%. In addition, the residual activity stood at 89% in assay [7], 96% in assay [8], 100% in assay [9] and 97% in assay [10].
